Measured values taken from PubChem BioAssay AID485313 (National Center for Advancing Translational Sciences (NCATS), 2010).
Out of some 320,000 compounds screened, about 7,600 (2.4%) were called active. Not shown: some 3% with an inconclusive outcome. Calls come from the whole dose curve; as a rule, active = well fitted activation curve with a large enough effect; inconclusive = small, poorly fitted or top-dose-only effect; inactive = no such curve, though single readings can be large or run the other way. The list comes from a sample in which actives are over-represented; it also holds similar structures and randomly drawn compounds. Where a call stands in place of a potency, no number is given.

Assay: qHTS Assay for NPC1 Promoter Activators; note: nearly all actives have a fitted effect of over 60% in size;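 for activation: reporter is driven by a mutant NPC1 promoter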
Conditions: Huh7 NPC1 promoter luciferase reporter, 24 h; series mostly up to 9.22 µM
In short: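 Stable NPC1-promoter luciferase Huh7 line; cpd (DMSO) 24 h, 37 °C, 5% CO2; Amplite luciferase reagent 10 min RT; luminescence readout. qHTS format.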
Potency is the fitted concentration of half-maximal effect.

| Structure (SMILES) | Potency | activation |
| --- | --- | --- |
| Cc1ccc2cc3cc(C(=O)N4CCCCCC4)oc3nc2c1 | 1120 nM (active) | – |
| Cc1n[nH]c(=O)c2c(NC(=O)CSc3cc(Cl)ccc3Cl)oc(C)c12 | inactive | – |
| CN(CC(=O)NCCc1ccc(F)cc1)CC(=O)Nc1ccc(F)c(F)c1F | inactive | – |
| CCOc1ccc(OCC(=O)OC(C)C(=O)NC2CCCCC2C)cc1 (centres undefined) | inactive | – |
| Clc1ccc(-c2csc(-c3ccncc3)n2)cc1 | inactive | – |
| CCOC(=O)N1CCC(NC(=O)CCc2ccccc2)CC1 | inactive | – |
| Cc1cc(OCc2cc(C(=O)NCc3cc(C(C)C)no3)no2)cc(C)c1Cl | 1410 nM (active) | – |
| CC1Cc2ccccc2N1S(=O)(=O)c1cccc(C(=O)NCC(c2ccco2)N2CCCC2)c1 (centres undefined) | inactive | – |
| CCn1c2ccc(F)cc2c2nnc(SCCN3CCOCC3)nc21 | inactive | – |
| Cc1ccc(C(=O)OCc2nc(N)nc(Nc3ccccc3C)n2)cc1 | inactive | – |
| O=C(Cn1c2[n+](c3ccc(C(F)(F)F)cc31)CCCCC2)Nc1c(F)cccc1F | inactive | – |
| Cc1cc(C(=O)OCC(=O)Nc2nnc(C(C)C)s2)c2ccccc2n1 | inactive | – |
| N#Cc1nc(Cc2ccccc2)oc1NCCc1ccccc1 | 3160 nM (active) | – |
| COc1cc(-c2nnn(CC(=O)NCc3ccccc3)n2)cc(OC)c1OC | inactive | – |
| Cn1c(=NC(=O)c2ccco2)sc2cccc(F)c21 | 2510 nM (active) | – |
| COc1ccc2[nH]c(C(=O)Nc3ccccc3Cl)cc2c1 | inactive | – |
| S=C(NNC(=S)NC1CC2CCC1C2)NC1CC2C=CC1C2 (centres undefined) | inactive | – |
| Cc1nnc(NC(=O)c2ccc3nccnc3c2)s1 | inactive | – |
| O=C(CSc1nc2ccccc2c(=O)n1CCCO)NC1CC1 | inactive | – |
| COc1ccc(CNC(=O)COc2ccccc2C(=O)c2cnn(-c3ccccc3)c2)cc1OC | inactive | – |
| NS(=O)(=O)c1ccc(CNC(=O)c2cccc(S(=O)(=O)N3CCc4ccccc43)c2)cc1 | inactive | – |
| O=C(Nc1ccc2c(c1)OCCO2)C1CCCC1 | inactive | – |
| O=C(Nc1ccc(NC(=O)c2ccc3c(c2)OCO3)cc1)c1cccc(Cl)c1 | inactive | – |

| Structure (SMILES) | Potency | activation |
| --- | --- | --- |
| COc1cc(C(=O)NNC(=O)CN2C(=O)NC3(CCCC3)C2=O)cc(OC)c1OC | inactive | – |
| CCCn1c(=O)c(C(=O)Nc2cc(C)ccn2)c(O)c2ccccc21 | inactive | – |
| C=CCn1cc(-c2cccc(C(F)(F)F)c2)cc(C#N)c1=O | inactive | – |
| O=C(Nc1cccc(S(=O)(=O)N2CCCCC2)c1)c1ccc2c(c1)OCO2 | inactive | – |
| CCn1c(=O)c(=O)n(CC)c2cc(N3CCCCC3)c(NC(=O)c3ccc(Cl)cc3)cc21 | inactive | – |
| Cc1nc2ccc(NC(=O)C(F)(F)F)cc2o1 | inactive | – |
| CC(C)Cc1nnc(NC(=O)CCNC(=O)c2ccccc2Cl)s1 | inactive | – |
| COc1ccccc1CNC(=O)CCCN1C(=O)NC2(CCCC2)C1=O | inactive | – |
| Nc1nonc1-c1noc(-c2ccc(Br)o2)n1 | inactive | – |
| Cc1cc(C)n2nc(C(=O)OCC(=O)N(C)CC(=O)Nc3ccc(F)cc3)nc2n1 | inactive | – |
| CCOC(=O)c1ccccc1NC(=O)COC(=O)C(Cc1c[nH]c2ccccc12)NC(C)=O (centres undefined) | inactive | – |
| Cc1ccc(OCc2nc3ccccc3n2C)cc1 | 3550 nM (active) | – |
| CC(C)Cc1cc(C(=O)NCCc2ccccc2)no1 | 2820 nM (active) | – |
| CCNc1nc(-c2cc3ccccc3o2)cs1 | 2820 nM (active) | – |
| CC(=O)Nc1ccc(NC(=O)CSc2nnnn2C2CCCCC2)cc1 | inactive | – |
| Cc1nc2cc(NC(=O)NC3CC3)ccc2n1C | inactive | – |
| O=C(COC(=O)c1cccc(Cl)c1)NC1CCCCCCC1 | inactive | – |
| CCOc1ccc(C(=O)NC2CCN(CC(=O)NCc3cccs3)CC2)cc1 | inactive | – |
| COc1ccc(NS(=O)(=O)c2cc(NC(=O)COc3ccccc3F)ccc2OC)cc1 | inactive | – |
| CCCCc1ccc(NC(=S)N2CCCC(CO)C2)cc1 (centres undefined) | 1580 nM (active) | – |
| C=CCN1C(=O)c2ccc(C(=O)N3CCC(C(=O)OCC)CC3)cc2C1=O | inactive | – |
| COc1ccc(S(=O)(=O)N2CCOCC2)cc1NC(=O)CC1CC2CCC1C2 (centres undefined) | inactive | – |
| O=C(NCC1CCCO1)c1cc2c(s1)CCCC2 (centres undefined) | – | 12.7% [at 1.84 µM] (inactive) |

| Structure (SMILES) | Potency | activation |
| --- | --- | --- |
| CC(C)N(C(=O)CN1CCN(S(=O)(=O)c2ccc(Br)s2)CC1)C(C)C | inactive | – |
| COc1ccc(/C=N/Nc2nc(-c3ccc(C)cc3)c(C#N)c(=O)[nH]2)cc1 | inactive | – |
| Cc1cc(C(=O)NNC(=S)Nc2ccccc2C)cs1 | 3160 nM (active) | – |
| CCc1cccc(C)c1N1C(=O)CN(Cc2ccccc2)C1=S | inactive | – |
| CC(C)Oc1ccc(C(=O)NCC(=O)Nc2ccc3c(c2)CCC3)cc1 | inactive | – |
| O=C(CNC(=O)c1ccc(F)cc1)c1ccccc1 | 1410 nM (active) | – |
| COc1ccc(CNc2nccs2)cc1 | inactive | – |
| CC(=O)c1sc(N/N=C/c2ccc(C(C)C)cc2)nc1C | 1000 nM (active) | – |
| C=CCSc1ccc(S(=O)(=O)N2CCN(C)CC2)cn1 | inactive | – |
| C/C(=N\NC(=O)OC(C)(C)C)c1ccc[nH]1 | 2820 nM (active) | – |
| COc1ccc(CN2C(=O)C(C)S/C2=N/N=C/c2ccco2)cc1 (centres undefined) | 3160 nM (active) | – |
| C/C(N)=C(/C#N)C(=O)COC(=O)CNS(=O)(=O)c1ccc(C)cc1 | inactive | – |
| Cc1ccc(NC(=O)CCCNC(=O)c2ccc(Cl)cc2)cc1S(=O)(=O)N1CCCCC1 | inactive | – |
| COc1ccccc1C(=O)NCC(=O)NCCSc1ccc(Br)cc1 | inactive | – |
| NC(=O)CSc1nnc(NC(=O)c2ccc(Br)o2)s1 | inactive | – |
| CCC(=O)c1ccc(OCC(=O)Nc2ccc(N3CCCCC3)cc2)cc1 | inactive | – |
| Cc1cccc(-c2oc3ccc(-c4ccc5c(c4)OCO5)cc3c2C#Cc2cncn2C)c1 | inactive | – |
| COc1cc(SC)ccc1C(=O)N(Cc1ccccc1)c1ccccc1 | inactive | – |
| CCc1c(C)nc2cc(-c3cccs3)[nH]n2c1=O | inactive | – |
| O=C(COC(=O)c1c(Cl)cccc1Cl)Nc1cccc(S(=O)(=O)NC2=NCCCCC2)c1 | inactive | – |
| O=C(CN1CCc2ccccc2C1)Nc1cccc(S(=O)(=O)N2CCOCC2)c1 | inactive | – |
| CCS(=O)(=O)n1nc(-c2ccccc2)nc1SCc1ccccc1 | 3550 nM (active) | – |
| COc1ccccc1NC(=O)CSc1nnc(CNC(=O)c2ccccc2F)o1 | inactive | – |
